Results taken from PubChem BioAssay (Tox21).
Values without a mark were called inactive. Inconclusive results are not listed. A call without a number means that no potency is given here. Active and inactive are the calls of the source. Unless noted, calls follow the shape of the full dose curve.

Key:
[1] = Nuclear factor erythroid 2-related factor 2/antioxidant responsive element (Nrf2/ARE) small molecule agonists: luciferase reporter gene qHTS assay in human keratinocytes (AID 1919969); also: nearly all actives have a fitted effect of over 35% in size; also: potency is read from the fitted curve at half-maximal effect
[2] = molecular target: KiSS-1 receptor (Homo sapiens) (UniProt Q969F8); test: Human kisspeptin (KISS1R) small molecule agonists, calcium flux assay in KISS1R-HEK293 cells (AID 1920064; active = well fitted activation curve with a large enough effect in the repeat runs)
Outline: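 Agonist activity is monitored as intracellular calcium rise in engineered HEK293 cells carrying human KISS1R. Cells are dye-loaded for 1 h at 37 C before compound addition, and fluorescence is recorded for 3 min.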

[3] = G protein-coupled receptor (GPCR) small molecule agonists, calcium flux assay: HEK293 wild type cell line counter screen (AID 1920065)
Outline: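 Seed cells, incubate 18 h (37 C, 5% CO2); add calcium dye, 1 h at 37 C; pin-transfer compounds, ATP control or DMSO; read fluorescence 480/540 nm each second for 3 min.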

[4] = p53 small molecule agonists, cell-based qHTS assay with human liver microsomes (AID 1963577);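 also: p53 response element beta-lactamase reporter cells with liver microsomes plus NADPH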
Outline: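 16 h, 37 C exposure of p53RE-bla cells to compounds with human liver microsomes and NADPH (0.5 mg/mL final each); detection via LiveBLAzer mixture, 2 h dark at room temperature.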

[5] = p53 small molecule agonists, cell-based qHTS assay with rat liver microsomes (AID 1963578)
Outline: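 With rat liver microsomes and NADPH present (0.5 mg/mL final each), p53RE-bla cells are treated with compound for 16 h at 37 C. LiveBLAzer detection mixture is then applied for 2 h at room temperature in the dark.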

[6] = p53 small molecule agonists, cell-based qHTS assay with human liver microsomes: qHTS cell viability counter screen (AID 1963579); also: nearly all actives have a fitted effect of over 45% in size
Outline: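 In this multiplexed counter screen, the reporter plates were subsequently treated with CellTiter-Glo so that cell viability, reflected by luminescence, could be recorded for p53RE-bla cells dosed 16 h with compounds under microsomal activation (HLM and NADPH).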

[7] = p53 small molecule agonists, cell-based qHTS assay with rat liver microsomes: qHTS cell viability counter screen (AID 1963580); also: nearly all actives have a fitted effect of over 45% in size
Outline: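 Cytotoxicity counter screen: intracellular ATP read by CellTiter-Glo luminescence in the p53 reporter wells. HCT-116 p53RE-bla cells were treated for 16 h at 37 C alongside rat liver microsomes and NADPH, each 0.5 mg/mL final.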

[8] = molecular target: 5-hydroxytryptamine receptor 2A (Homo sapiens) (UniProt P28223); test: 5-hydroxytryptamine receptor 2A (HTR2A) small molecule agonists, cell-based qHTS assay (AID 1963587); also: nearly all actives have a fitted effect of over 30% in size; also: potency is read from the fitted curve at half-maximal effect
Outline: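 Kinetic calcium-flux fluorescence (2 min, 1 sec intervals) after compound addition in agonist mode. HTR2A-CHO cells were cultured 18 h, then dye-loaded 1 h at 37 C.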

[9] = molecular target: Muscarinic acetylcholine receptor M1 (Homo sapiens) (UniProt P11229); test: Cholinergic receptor muscarinic 1 (CHRM1) small molecule antagonists, cell-based qHTS assay (AID 1963588); also: nearly all actives have a fitted effect of over 40% in size
Outline: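 Compounds were tested at 15 concentrations in three independent runs. Dye-loaded CHRM1-CHO cells were exposed 5 min at room temperature before stimulation by acetylcholine added at 50nM. Intracellular calcium was read kinetically on FDSS for 3 min.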

[10] = cAMP Responsive Elements (CRE) small molecule antagonists, cell-based qHTS assay (AID 1963591; active = well fitted inhibition curve with a large enough effect in the signal ratio in the repeat runs, not every such curve was filed as active; the % refers to the signal ratio)
Outline: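 Cells (CRE-bla HEK 293T, DMEM with 10% dialyzed FBS and 25 mM HEPES) are seeded and incubated 18 h. Compounds are added with NKH477 agonist at 0.25 uM final for 3 h, then FRET substrate for 2 h.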

[11] = molecular target: Beta-2 adrenergic receptor (Homo sapiens) (UniProt P07550); test: Adrenergic beta2 receptor (ADRB2) small molecule antagonists, cell-based qHTS assay (AID 1963592); also: series mostly up to about 92 µM; nearly all actives have a fitted effect of over 50% in size
Outline: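 Assay format: CHO-ADRB2 cells, 18-20hr seeding at 37C/5% CO2, then compound plus 1nM isoproterenol agonist mix for 0.5hr RT. Homogeneous time-resolved fluorescence cAMP detection after 1hr, expressed as 665/615 nm ratio.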

[12] = molecular target: D(2) dopamine receptor (Homo sapiens) (UniProt P14416); test: Dopamine D2 receptor (DRD2) small molecule agonists, cell-based qHTS assay (AID 1963594); also: nearly all actives have a fitted effect of over 35% in size
Outline: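 cAMP accumulation in DRD2-HEK293 cells measured by HTRF after 1 h detection; compounds added 10 min before NKH477 (200nM […]) forskolin-analogue stimulation, 30 min at room temperature, with Ro20-1724 present at 0.1 mM final.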

[13] = molecular target: Muscarinic acetylcholine receptor M1 (Homo sapiens) (UniProt P11229); test: Cholinergic receptor muscarinic 1 (CHRM1) small molecule agonists, cell-based qHTS assay (AID 1963589); also: nearly all actives have a fitted effect of over 35% in size
Outline: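 Cells were plated and incubated 18 h at 37 C/5% CO2, loaded with calcium dye for 1 h at 37 C, then treated with compounds in DMSO. Fluorescence was recorded kinetically at 1 sec intervals.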

[14] = molecular target: Beta-2 adrenergic receptor (Homo sapiens) (UniProt P07550); test: Adrenergic beta2 receptor (ADRB2) small molecule agonists, cell-based qHTS assay (AID 1963593);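 also: CHO cells stably overexpressing human ADRB2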
Outline: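 CHO cells stably over-expressing ADRB2 were plated overnight at 37C, then dosed with compounds plus a stimulation mix containing 100uM IBMX and 25uM Ro-20-1724 for 0.5hr at room temperature. cAMP was measured by HTRF competition, 1hr.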

[15] = p53 small molecule agonists, cell-based qHTS assay: qHTS cell viability counter screen (AID 1963581); also: nearly all actives have a fitted effect of over 45% in size
Outline: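 Viability was counter-screened in parallel with the p53 agonist reporter by measuring intracellular ATP luminescence in the same HCT-116 p53RE-bla wells after 16 h compound treatment at 37 C.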

[16] = molecular target: 5-hydroxytryptamine receptor 2A (Homo sapiens) (UniProt P28223); test: 5-hydroxytryptamine receptor 2A (HTR2A) small molecule antagonists, cell-based qHTS assay (AID 1963586); also: nearly all actives have a fitted effect of over 45% in size; also: potency is read from the fitted curve at half-maximal effect
Outline: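 CHO cells stably expressing human HTR2A were plated for 18 h at 37 C, then loaded with calcium dye for 1 h. Compounds were preincubated 5 min at room temperature before DOI (4 nM solution) was added. Kinetic fluorescence was read for 3 min.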

[17] = molecular target: D(2) dopamine receptor (Homo sapiens) (UniProt P14416); test: Dopamine D2 receptor (DRD2) small molecule antagonists, cell-based qHTS assay (AID 1963595; active = well fitted inhibition curve with a large enough effect in the signal ratio in the repeat runs, with a control signal flat; the % refers to the signal ratio)
Outline: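 HTRF cAMP read-out at 665 and 620 nm emission (340 nm excitation). Antagonist mode: compounds were tested against 12 nM quinpirole in DRD2-HEK293 cells, with 200 nM NKH477 raising cAMP and 0.1 mM Ro20-1724 blocking its breakdown.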

[18] = cAMP Responsive Elements (CRE) small molecule agonists, cell-based qHTS assay (AID 1963590)
Outline: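 Cells carrying a CRE-driven beta-lactamase reporter (HEK 293T) are seeded, incubated overnight (18 h), and treated with test compounds for 3 h at 37 C; reporter activity is then detected with a FRET substrate after 2 h at room temperature.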

[19] = p53 small molecule agonists, cell-based qHTS assay (AID 1963582; active = well fitted activation curve with a large enough effect in the signal ratio in the repeat runs, not every such curve was filed as active; the % refers to the signal ratio)
Outline: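 Cells carrying a p53-responsive bla reporter are treated with test compounds for 16 h at 37 C; beta-lactamase activity is then detected with LiveBLAzer B/G FRET substrate after 2 h at room temperature.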

Sequence of KiSS-1 receptor (Homo sapiens) (Q969F8 whole entry, looked up): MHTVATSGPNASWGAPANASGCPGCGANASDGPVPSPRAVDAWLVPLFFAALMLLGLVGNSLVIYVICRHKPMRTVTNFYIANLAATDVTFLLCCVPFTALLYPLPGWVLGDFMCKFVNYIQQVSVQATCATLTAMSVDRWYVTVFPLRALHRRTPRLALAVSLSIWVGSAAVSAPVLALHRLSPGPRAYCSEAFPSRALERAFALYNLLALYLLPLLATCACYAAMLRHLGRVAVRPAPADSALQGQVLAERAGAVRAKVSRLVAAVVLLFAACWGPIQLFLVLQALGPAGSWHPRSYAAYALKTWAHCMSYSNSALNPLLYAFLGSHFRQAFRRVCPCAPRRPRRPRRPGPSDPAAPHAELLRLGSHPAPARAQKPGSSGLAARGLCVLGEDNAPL
Sequence of 5-hydroxytryptamine receptor 2A (Homo sapiens) (P28223 whole entry, looked up): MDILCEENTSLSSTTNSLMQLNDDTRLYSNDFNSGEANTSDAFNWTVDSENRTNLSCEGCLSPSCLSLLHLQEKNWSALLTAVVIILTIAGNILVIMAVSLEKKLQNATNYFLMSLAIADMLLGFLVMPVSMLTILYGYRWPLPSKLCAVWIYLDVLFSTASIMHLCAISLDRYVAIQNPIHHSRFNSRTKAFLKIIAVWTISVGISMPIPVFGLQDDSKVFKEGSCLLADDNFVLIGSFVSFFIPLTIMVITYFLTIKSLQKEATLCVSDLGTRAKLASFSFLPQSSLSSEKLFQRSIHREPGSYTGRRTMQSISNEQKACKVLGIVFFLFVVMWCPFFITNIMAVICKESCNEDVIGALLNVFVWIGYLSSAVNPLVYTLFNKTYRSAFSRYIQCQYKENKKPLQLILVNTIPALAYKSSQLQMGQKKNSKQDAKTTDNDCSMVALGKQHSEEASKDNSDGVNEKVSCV
Sequence of D(2) dopamine receptor (Homo sapiens) (P14416 whole entry, looked up): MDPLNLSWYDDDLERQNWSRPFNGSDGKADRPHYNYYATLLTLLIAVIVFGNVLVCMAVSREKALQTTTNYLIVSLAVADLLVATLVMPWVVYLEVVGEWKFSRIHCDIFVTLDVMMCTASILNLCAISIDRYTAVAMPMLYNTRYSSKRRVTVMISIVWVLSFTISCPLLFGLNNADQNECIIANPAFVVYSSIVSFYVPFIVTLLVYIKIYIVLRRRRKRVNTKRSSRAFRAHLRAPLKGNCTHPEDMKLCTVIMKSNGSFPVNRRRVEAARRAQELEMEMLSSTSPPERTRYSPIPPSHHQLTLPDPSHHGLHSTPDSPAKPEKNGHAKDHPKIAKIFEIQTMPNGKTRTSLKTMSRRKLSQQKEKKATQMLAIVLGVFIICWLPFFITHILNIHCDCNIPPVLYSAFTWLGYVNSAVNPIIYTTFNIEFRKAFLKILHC
Sequence of Muscarinic acetylcholine receptor M1 (Homo sapiens) (P11229 whole entry, looked up): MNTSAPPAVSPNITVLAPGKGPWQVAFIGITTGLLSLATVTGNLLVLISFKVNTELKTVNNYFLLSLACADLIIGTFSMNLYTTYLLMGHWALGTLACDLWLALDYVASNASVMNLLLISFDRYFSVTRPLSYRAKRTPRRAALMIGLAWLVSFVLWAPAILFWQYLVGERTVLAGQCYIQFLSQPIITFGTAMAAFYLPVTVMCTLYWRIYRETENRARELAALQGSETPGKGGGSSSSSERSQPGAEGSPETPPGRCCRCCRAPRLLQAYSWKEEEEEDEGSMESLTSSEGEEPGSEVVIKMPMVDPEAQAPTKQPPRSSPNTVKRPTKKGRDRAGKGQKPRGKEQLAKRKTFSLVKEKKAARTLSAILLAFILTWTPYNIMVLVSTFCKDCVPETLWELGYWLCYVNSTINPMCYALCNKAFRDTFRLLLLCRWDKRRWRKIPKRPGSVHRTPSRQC
Sequence of Beta-2 adrenergic receptor (Homo sapiens) (P07550 whole entry, looked up): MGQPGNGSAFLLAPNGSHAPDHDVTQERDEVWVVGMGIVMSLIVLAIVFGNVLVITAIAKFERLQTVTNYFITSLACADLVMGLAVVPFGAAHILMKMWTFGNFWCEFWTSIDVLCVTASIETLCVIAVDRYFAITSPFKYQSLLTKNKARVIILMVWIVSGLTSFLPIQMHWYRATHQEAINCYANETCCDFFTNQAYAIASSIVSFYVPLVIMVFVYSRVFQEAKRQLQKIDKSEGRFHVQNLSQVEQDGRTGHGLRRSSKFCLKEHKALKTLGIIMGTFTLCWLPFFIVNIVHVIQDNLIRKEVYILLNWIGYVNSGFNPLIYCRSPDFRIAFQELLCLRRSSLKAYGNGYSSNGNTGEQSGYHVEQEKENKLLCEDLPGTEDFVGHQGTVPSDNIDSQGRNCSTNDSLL

SMILES	Potency [1]	Potency [2]	Potency [3]	Potency [4]	Potency [5]	Potency [6]	Potency [7]	Potency [8]	Potency [9]	Potency [10]	Potency [11]	Potency [12]	Potency [13]	Potency [14]	Potency [15]	Potency [16]	Potency [17]	Potency [18]	Potency [19]
Cc1ccc(O)c(O)c1	66.6 µM (active)	inactive	inactive	inactive	inactive	inactive	inactive	inactive	inactive	inactive	inactive	inactive							
CCCCCCCCS(=O)C(C)Cc1ccc2c(c1)OCO2 (configuration not stated)	inactive	inactive	inactive	inactive	inactive	inactive		inactive	inactive		inactive	inactive	inactive	inactive					
CC[C@@]1(O)C(=O)OCc2c1cc1n(c2=O)Cc2cc3c(CN(C)C)c(O)ccc3nc2-1	inactive	inactive					inactive				inactive	inactive		inactive					
CCCCCCCCCCCCCOS(=O)(=O)O	inactive	inactive	inactive				inactive		inactive	inactive	inactive	inactive	inactive		inactive	42.1 µM (active)	inactive		
Oc1ccc(-c2ccccc2)c(Cl)c1	54.5 µM (active)	inactive	inactive	inactive	inactive		inactive		inactive		inactive	inactive	inactive	inactive	inactive	26.5 µM (active)	inactive		
CCN(CC)CCOC(=O)C1(C2CCCCC2)CCCCC1	inactive	inactive	inactive			inactive					inactive								
OCCN1CCN(CCCN2c3ccccc3Sc3ccc(C(F)(F)F)cc32)CC1	inactive	inactive		inactive	inactive	inactive				inactive		inactive			inactive			inactive	
CNCCCCOc1ccccc1Cc1ccccc1	inactive	inactive	inactive	inactive	inactive		inactive	10.7 µM (active)	inactive	inactive		inactive	inactive		inactive	0.115 µM (active)	inactive	inactive	inactive
CCN(C(=O)N(CC)c1ccccc1)c1ccccc1	inactive	inactive	inactive			inactive	inactive	inactive	inactive		inactive		inactive		inactive	inactive	inactive		
COc1cc(Nc2c(C#N)cnc3cc(OCCCN4CCN(C)CC4)c(OC)cc23)c(Cl)cc1Cl	inactive	inactive	inactive	inactive	inactive	inactive		inactive	inactive	inactive	inactive	inactive	inactive	inactive			inactive		
